# Values quoted from earlier work in PubChem BioAssay AID977611.
# Screen size: about 3,900 compounds; about 3,900 (100%) were called active. Cut-off not given; nearly all actives show Kd up to about 4200 µM. The set was probably picked from earlier hits. Some of the results follow. Where a SMILES comes first, the peptide text is derived from it. Square brackets hold non-standard residues; d marks the D form. Peptide text beside a SMILES is read from it. [ ]: non-standard residue; d: D form. Orn(CH(NH2)2) = NC(N)NCCC[C@H](N)C(=O)O; Aib = CC(C)(N)C(=O)O
# Assay: PubChem AID 977611
# Details: PDB protein-ligand complexes, literature Kd
compound,measurement,setting,value
H-KEEEDDDMKELENWAGSM-OH,Kd,"protein: Programmed cell death 6-interacting protein, PDB entry 3c3q",48 µM (active)
CC[C@H](C)[C@H](NC(=O)[C@H](CC(=O)O)NC(=O)[C@H](Cc1ccccc1)NC(=O)[C@H](Cc1c[nH]c2ccccc12)NC(=O)[C@@H](N)CC(N)=O)C(=O)N[C@H](C(=O)N[C@@H](CC(N)=O)C(=O)NC(C)(C)C(=O)N[C@@H](CC(C)C)C(=O)N[C@@H](Cc1c[nH]c2ccccc12)C(=O)N[C@@H](CCCNC(N)N)C(=O)N[C@@H](CCCNC(N)N)C(=O)O)[C@@H](C)O (H-NWFDITN[Aib]LW[Orn(CH(NH2)2)][Orn(CH(NH2)2)]-OH),Kd,"protein: human fab 4e10, PDB entry 2fx8",0.302 µM (active)
CC[C@H](C)[C@H](NC(=O)[C@H](CC(C)C)NC(=O)[C@H](CCC(=O)O)NC(=O)[C@H](CCCNC(N)N)NC(=O)[C@H](CCCCN)NC(=O)[C@@H](N)CCCCN)C(=O)N[C@@H](CCC(=O)O)C(=O)N[C@@H](CO)C(=O)N[C@@H](CCCCN)C(=O)N[C@@H](Cc1c[nH]c2ccccc12)C(=O)N[C@@H](Cc1cnc[nH]1)C(=O)N[C@@H](CCCNC(N)N)C(=O)N[C@@H](CC(C)C)C(=O)N[C@@H](CC(C)C)C(=O)N[C@@H](Cc1ccccc1)C(=O)N[C@@H](Cc1cnc[nH]1)C(=O)N[C@@H](CC(=O)O)C(=O)N[C@@H](CCCCN)C(=O)N[C@@H](CCCCN)C(=O)O (H-KK[Orn(CH(NH2)2)]ELIESKWH[Orn(CH(NH2)2)]LLFHDKK-OH),Kd,"protein: Chlamydomonas reinhardtii caltractin (CRC-C), PDB entry 1oqp",0.05 µM (active)
H-TWIENKLYGM-OH,Kd,"protein: Dock 1 PTB domain, PDB entry 1uef",3.2 µM (active)
H-QLAWFDTDL-OH,Kd,"protein: Tax-interacting protein-1 (TIP-1), PDB entry 3diw",0.19 µM (active)
H-NFTLKFWDIF-OH,Kd,"protein: Chaperone surA(P2), PDB entry 2pv3",5.57 µM (active)
CC[C@H](C)[C@H](NC(=O)[C@H](CC(=O)O)NC(=O)[C@H](Cc1c[nH]c2ccccc12)NC(=O)[C@H](Cc1ccccc1)NC(=O)[C@H](CCCCN)NC(=O)[C@H](CC(C)C)NC(=O)[C@@H](NC(=O)[C@H](Cc1ccccc1)NC(=O)[C@@H](N)CC(N)=O)[C@@H](C)O)C(=O)N[C@@H](Cc1ccccc1)C(=O)N[C@@H](CCCNC(N)N)C(=O)N[C@@H](CCCCN)C(=O)O (H-NFTLKFWDIF[Orn(CH(NH2)2)]K-OH),Kd,"protein: Chaperone surA-P1, PDB entry 2pv2",1.23 µM (active)
NCc1cccc(-n2cccn2)c1,Kd,"protein: CATIONIC TRYPSIN, PDB entry 4abe",400 µM (active)
NCc1ccccc1-n1cccn1,Kd,"protein: INTEGRASE, PDB entry 4ahv",15000 µM (active)
NCc1cccc(N2CCCC2)c1,Kd,"protein: CATIONIC TRYPSIN, PDB entry 4abh",71 µM (active)
NCc1cccc(-n2cccc2)c1,Kd,"protein: CATIONIC TRYPSIN, PDB entry 4abd",40 µM (active)
O[P+](O)(O)O[C@@H]1C(OCc2ccccc2)[C@H](O[P+](O)(O)O)[C@@H](O[P+](O)(O)O)C(OCc2ccccc2)[C@H]1O[P+](O)(O)O (stereo not given in full),Kd,"protein: Inositol hexakisphosphate and diphosphoinositol-pentakisphosphate kinase 2 PPIP5K2, PDB entry 4nzo",0.17 µM (active)
C[C@@H]1O[C@@H](O)[C@H](O)[C@H](O)[C@H]1O,Kd,"protein: Putative rhamnosidase, PDB entry 3w5n",135 µM (active)
C[C@H]1O[C@H](O)[C@@H](O)[C@@H](O)[C@@H]1O,Kd,"protein: Pyocin L1, PDB entry 4led",5000 µM (active)
O=S(=O)(Nc1nc2ccc(Cl)cc2s1)c1cc2ccccc2s1,Kd,"protein: 3-phosphoinositide-dependent protein kinase 1 PDK1, PDB entry 4rqv",9 µM (active)
H-SFGDGFADF-OH,Kd,"protein: AP-2 complex subunit ?-2, PDB entry 2iv9",46 µM (active)
CC(C)C[C@H](NC(=O)[C@@H](N)CC(=O)O)C(=O)N[C@@H](Cc1ccccc1)C(=O)O (H-Asp-Leu-Phe-OH),Kd,"protein: DNA polymerase III subunit beta, PDB entry 4k3m",281 µM (active)
H-DEEGGGEEDQDFDLSQLH-OH,Kd,"protein: p120 catenin isoform 4A delta 1 (deletion, residues 613-643), PDB entry 3l6x",40 µM (active)
H-DLLDSLGF-OH,Kd,"protein: Chemotaxis protein cheY, PDB entry 2pmc",64.7 µM (active)
H-SGFSF-OH,Kd,"protein: Ras GTPase-activating protein-binding protein 1, PDB entry 4fcm",115 µM (active)
